Screens as filed in PubChem BioAssay.
Only some compounds are listed: those with a hit (about 6.8% of all), similar ones and a draw of the others.
Pf Dd2 growth: P. falciparum Dd2 growth inhibition. SYBR Green, 72 h; active compounds read low. actives 2.3% (n = 94,000). AID 1159554. activity change, % at 10 µM; in the data active = activity change below about -80%; inconclusive = no clear call, values can overlap the other calls
C diff HTS: blocks growth of Clostridium difficile | Clostridium difficile clinical isolate growth, OD600, 24 h; active compounds read low | growth activity, negative = inhibition, % at 16 µg/mL (by protocol) | actives 0.25% (n = 86,000);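 active = mean growth activity at or below -80% and every replicate also at or below -80%; inconclusive = mean at or below -80% but some replicate above -80%; inactive = mean growth activity above -80%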;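 also: 0% = DMSO wells and -100% = levofloxacin 16 µg/mL wells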
T cruzi growth-1: T. cruzi proliferation inhibition | T. cruzi beta-gal in NIH3T3, GalScreen luminescence, 90 h | inhibition, % at 8.34 µM | actives 5.9% (n = 77,000) | AID 624255;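 active = mean inhibition above about 93%, with at least 55% of replicates each passing it, limit read from the data, passing the limit was not always enough; inconclusive = only one of those two conditions holds; inactive = neither condition holds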
T cruzi growth-2: Trypanosoma cruzi proliferation inhibition; shares compounds with T cruzi growth-1; T. cruzi beta-gal in NIH3T3, GalScreen luminescence, 90 h; inhibition, % at 8.35 µM; actives 72% (n = 5,600); AID 651739;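 active = mean replicate inhibition above about 95% and at least 55% of replicates individually reaching it, limit read from the data; inconclusive = only one of the two criteria is met; inactive = neither criterion is met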
T cruzi growth-3: blocks T. cruzi growth in NIH3T3 host cells | shares compounds with T cruzi growth-1 | T. cruzi beta-gal in NIH3T3, GalScreen luminescence, 90 h | inhibition, % at 2.09 µM | actives 21% (n = 5,600) | AID 651740;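 active = mean inhibition above about 95%, with at least 55% of replicates also reaching it, limit read from the data; inconclusive = meets just one of the two conditions; inactive = meets neither condition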;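 also: plate controls were neutral control median for no effect and positive control median for full effect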
3T3 cytotox: cytotoxicity in mouse NIH/3T3 fibroblasts; shares compounds with T cruzi growth-1; NIH/3T3 viability, CellTiter-Glo ATP luminescence, 90 h; cytotoxicity (signal decrease), % at 8.35 µM; actives 14% (n = 5,600);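 active = mean signal decrease across replicates above about 35% based on untreated-well scatter, with enough replicates individually passing, limit read from the data; inconclusive = no rule stated though some were filed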;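 also: 0% = median of neutral control wells and 100% = median of positive control wells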
3T3 cytotox 2: cytotoxicity in mouse NIH/3T3 fibroblasts. shares compounds with T cruzi growth-1. NIH/3T3 viability, CellTiter-Glo ATP luminescence, 90 h. inhibition, % at 24.9 µM. actives 56% (n = 5,600);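 active = mean loss of cell viability signal at or above a set limit, and enough replicates individually reaching it; inconclusive = meets only the mean limit or only the replicate share; inactive = meets neither condition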;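 also: 0% = median of neutral control wells and 100% = median of positive control wells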
* marks the source's active call; other numbers are inactive results; ? = inconclusive; . = no result shown.

SMILES | Pf Dd2 growth | C diff HTS | T cruzi growth-1 | T cruzi growth-2 | T cruzi growth-3 | 3T3 cytotox | 3T3 cytotox 2
CN1C(=O)c2cc(NC(=O)Cc3cccs3)ccc2OC[C@H]2O[C@@H](CC(=O)N[C@H]3CCN(Cc4ccccc4)C3)CC[C@H]21 | . | -2 | 75 | . | . | . | .
COc1cccc(-c2ccc3c(c2)O[C@H](CN(C)C(=O)C2CC2)[C@H](C)CN([C@@H](C)CO)S3(=O)=O)c1 | 10 | . | 102* | 82 | 43 | 18 | 68*
C[C@@H]1CN([C@@H](C)CO)S(=O)(=O)c2ccc(C#Cc3ccccc3)cc2O[C@@H]1CN(C)C(=O)Cc1ccccn1 | ? | -10 | 67 | . | . | . | .
O=C(C[C@H]1CC[C@H]2[C@@H](COC[C@@H](O)CN2Cc2cc(F)ccc2F)O1)N[C@H]1CCN(Cc2ccccc2)C1 | -64 | 0 | 158* | 86 | 52 | -13 | 3
C[C@H]1CN([C@@H](C)CO)C(=O)c2cc(NS(=O)(=O)c3cn(C)cn3)ccc2O[C@@H]1CN(C)CC1CCCCC1 | 22 | -1 | -5 | . | . | . | .
O=C(C[C@@H]1CC[C@@H]2[C@H](COC[C@H](O)CN2C(=O)Nc2ccccc2)O1)NC1Cc2ccccc2C1 | 12 | . | 46 | . | . | . | .
C/C=C/c1ccc2c(c1)O[C@H](CN(C)Cc1cccc(F)c1)[C@@H](C)CN([C@H](C)CO)S2(=O)=O | -28 | 4 | . | . | . | . | .
C[C@@H]1CN([C@H](C)CO)C(=O)c2cc(NC(=O)c3ccncc3)ccc2O[C@@H](C)CCCCO[C@H]1CN(C)S(=O)(=O)c1cn(C)cn1 | 27 | -4 | 22 | . | . | . | .
C[C@@H]1CN([C@H](C)CO)C(=O)c2cccc(NC(=O)C3CCCCC3)c2O[C@@H]1CN(C)S(=O)(=O)c1ccc(F)cc1 | -16 | -3 | 34 | . | . | . | .
COc1ccccc1CNC(=O)C[C@H]1CC[C@@H]2[C@H](COC[C@@H](O)CN2Cc2cccc(-c3ccncc3)c2)O1 | . | 2 | ? | 96* | 93 | 29 | 59*
C[C@H](CO)N1C[C@H](C)[C@@H](CN(C)S(=O)(=O)c2cccs2)Oc2c(NC(=O)Nc3ccc(C(F)(F)F)cc3)cccc2C1=O | -26 | -5 | 104* | 82 | 20 | 11 | 57*
Cc1ccc(-c2ccc3c(c2)O[C@H](CN(C)C(=O)C2CCCCC2)[C@@H](C)CN([C@H](C)CO)S3(=O)=O)cc1 | -18 | . | 112* | 108* | 103* | -16 | 94*
COc1ccccc1C#Cc1ccc2c(c1)O[C@@H](CN(C)Cc1ccccc1)[C@@H](C)CN([C@H](C)CO)S2(=O)=O | -6 | 9 | 122* | 107* | 113* | -27 | -39
C[C@H](CO)N1C[C@H](C)[C@@H](CN(C)Cc2ccc(-c3ccccc3)cc2)OCc2cnnn2CCCC1=O | -21 | 4 | ? | 51 | 11 | 17 | 51*
OC[C@@H]1[C@@H](c2ccc(/C=C/c3ccccc3)cc2)[C@H]2CN(Cc3cccnc3)CCCCN12 | -76 | 5 | 87 | . | . | . | .
COCC(=O)N(C)C[C@H]1Oc2cc(C#Cc3ccccc3)ccc2S(=O)(=O)N([C@@H](C)CO)C[C@@H]1C | -76 | -14 | 25 | . | . | . | .
CCCNC(=O)N(C)C[C@@H]1Oc2cc(-c3cncnc3)ccc2S(=O)(=O)N([C@H](C)CO)C[C@H]1C | 25 | . | . | . | . | . | .
C[C@@H]1CN([C@H](C)CO)C(=O)c2cc(NC(=O)Nc3ccc4c(c3)OCO4)ccc2O[C@@H](C)CCCCO[C@H]1CN(C)S(=O)(=O)c1ccc(Cl)cc1 | -76 | 1 | 101* | 108* | 43 | -13 | -10
OC[C@@H]1Nc2ccc(C#Cc3ccc(F)cc3)cc2[C@@H]2[C@H]1CCN2Cc1ccc2c(c1)OCO2 | -64 | 1 | 134* | 103* | 107* | 38* | 103*
O=C(N[C@H]1C=C[C@@H](CC(=O)N2CCCCC2)O[C@@H]1CO)c1cccc(F)c1 | 7 | 1 | -44 | . | . | . | .
C[C@@H]1CCCCO[C@@H](CN(C)C(=O)Cc2ccccc2)[C@H](C)CN([C@@H](C)CO)C(=O)c2cc(NS(C)(=O)=O)ccc2O1 | -1 | 1 | -22 | . | . | . | .
Cc1cc(C(=O)Nc2cccc3c2O[C@@H](CN(C)Cc2ccc(Oc4ccccc4)cc2)[C@H](C)CN([C@H](C)CO)C3=O)n(C)n1 | -21 | 1 | 104* | 104* | 59 | 15 | 104*
O=C(N[C@@H]1CC[C@@H](CCNC(=O)c2ccccc2F)O[C@@H]1CO)c1cnccn1 | 0 | . | -66 | . | . | . | .
C[C@@H]1CN([C@@H](C)CO)S(=O)(=O)c2ccc(-c3ccncc3)cc2O[C@H]1CN(C)C(=O)Nc1ccc(C(F)(F)F)cc1 | 17 | -4 | 83 | . | . | . | .
CCC(=O)N(C)C[C@H]1Oc2cc(C#CC(C)(C)O)ccc2S(=O)(=O)N([C@H](C)CO)C[C@@H]1C | 54 | 4 | -9 | . | . | . | .
SMILES | Pf Dd2 growth | C diff HTS | T cruzi growth-1 | T cruzi growth-2 | T cruzi growth-3 | 3T3 cytotox | 3T3 cytotox 2
CO[C@H]1CN(C)C(=O)c2ccc(NC(=O)Nc3cc(Cl)cc(Cl)c3)cc2OC[C@H](C)NC[C@@H]1C | 6 | 71 | . | . | . | . | .
C[C@@H]1CN([C@H](C)CO)C(=O)c2cccc(NC(=O)C3CCCCC3)c2O[C@@H]1CN(C)C(=O)Nc1ccc2c(c1)OCO2 | -34 | -4 | 43 | . | . | . | .
Cc1ccc(S(=O)(=O)N(C)C[C@@H]2Oc3ccc(NS(C)(=O)=O)cc3CC(=O)N([C@H](C)CO)C[C@H]2C)cc1 | -64 | 9 | 32 | . | . | . | .
CN(C)C(=O)C[C@@H]1CC[C@H]2[C@@H](COc3ccc(NC(=O)c4ccc(F)cc4)cc3C(=O)N2C)O1 | . | 36 | -5 | . | . | . | .
C[C@@H]1CN([C@H](C)CO)C(=O)c2cccc(NC(=O)Nc3ccccc3)c2O[C@H]1CN(C)C | -23 | 2 | 13 | . | . | . | .
C[C@H](CO)N1C[C@H](C)[C@H](CN(C)Cc2ccc(Oc3ccccc3)cc2)Oc2ncc(-c3cccnc3)cc2C1=O | -13 | 1 | 49 | . | . | . | .
CC(C)CC#Cc1cnc2c(c1)C(=O)N([C@H](C)CO)C[C@@H](C)[C@@H](CN(C)Cc1cccc(F)c1)O2 | -42 | 0 | ? | 104* | 50 | 18 | 61*
COc1cccc(NC(=O)C[C@@H]2CC[C@H]3[C@H](COc4ccc(NC(=O)C5CCOCC5)cc4C(=O)N3C)O2)c1 | 4 | . | 22 | . | . | . | .
COCC(=O)N(C)C[C@@H]1Oc2cc(C#CCN(C)C)ccc2S(=O)(=O)N([C@@H](C)CO)C[C@H]1C | 6 | -4 | 15 | . | . | . | .
Cc1ccc(-c2ccc3c(c2)O[C@H](CN(C)Cc2cncnc2)[C@H](C)CN([C@H](C)CO)S3(=O)=O)cc1 | 17 | . | . | . | . | . | .
Cc1ccc(S(=O)(=O)N2C[C@@H]3N[C@H](C2)[C@@H]3c2ccc(-c3cccc(C)c3)cc2)cc1 | -63 | 1 | . | . | . | . | .
CCCNC(=O)N(C)C[C@@H]1Oc2cc(-c3ccccc3F)ccc2S(=O)(=O)N([C@@H](C)CO)C[C@H]1C | -12 | -5 | . | . | . | . | .
O=C(CC1CC1)N[C@@H]1CC[C@@H](CCNS(=O)(=O)c2ccc(Cl)cc2)O[C@H]1CO | 8 | -4 | 55 | . | . | . | .
